Experimental findings from PubChem BioAssay AID1222 (Sanford-Burnham Center for Chemical Genomics, 2008) are described below.

Screen size: about 190,000 compounds; fewer than 10 were called active.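 The calls were made as follows: active = EC50 below 50 µM in the dose-response confirmation; inactive = the rest.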 A selection follows. Measured potencies and affinities stand elsewhere.

The test is described as follows: protection against thapsigargin-triggered cell killing – 384-well, CSM14.1, ATP luminescence, primary screen (AID 1222).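 Also: death triggered by thapsigargin at about 15 µM added after 2 h compound pretreatment; cell ATP read after overnight thapsigargin exposure of roughly 18 to 22 hours; reference of the scale not given here.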 The settings on record: CSM14.1 thapsigargin-induced death rescue, at 20 µM, active compounds read high.
Consider `O=C(NCC1CC1)[C@@H]1C[C@H]1[C@@H](NP(=O)(c1ccccc1)c1ccccc1)c1ccccc1`, for which the cellular ATP content (survival) was -1.2% (inactive).

Turning to `CC(=O)c1ccc(OCCCN2CCCCC2)cc1`, the cellular ATP content (survival) was -1.3% (inactive).

In the case of `O=C(COC(=O)c1cc(Br)ccc1O)Nc1cc(S(=O)(=O)N2CCCC2)ccc1Cl`, the cellular ATP content (survival) was -0.8% (inactive).

Take `O=C(NCCCN1CCCC1)c1cc2c(Cl)nc3ccccc3c2s1`: the cellular ATP content (survival) was -12% (inactive).

As for `CC(=O)Cn1c(N2CCC(Cc3ccccc3)CC2)nc2c1c(=O)[nH]c(=O)n2C`, the cellular ATP content (survival) was -1.8% (inactive).

In the case of `CCn1c(SCc2ccccc2Cl)nc2nc3c(cc2c1=O)CCCC3`, the cellular ATP content (survival) is -4.7% (inactive).

Take `CC(=O)Nc1ccc(OCc2cccc([N+](=O)[O-])c2)cc1`: the cellular ATP content (survival) is 1.1% (inactive).

For the compound `O=C(CSc1nc2ccccc2[nH]1)Nc1nc(-c2cccc(Br)c2)cs1`, the cellular ATP content (survival) is -3.8% (inactive).

Consider `CCOC(=O)C1CCN(C(=O)CCS(=O)(=O)c2ccc3c(c2)CC(C)N3C(=O)CC)CC1` (centres undefined), for which the cellular ATP content (survival) was 0.4% (inactive).

Take `Cc1ccc(C)c(N2CCN(C(=O)CN(C)S(=O)(=O)c3cnc[nH]3)CC2)c1`: the cellular ATP content (survival) was -1.7% (inactive).

Regarding `O=C(NCCO)c1cccc2c1C(=O)c1ccccc1-2`, the cellular ATP content (survival) is -1.3% (inactive).

As for `Cc1[nH]c2ccccc2c1C(=O)COC(=O)Cn1c(C(F)(F)F)nc2ccccc21`, the cellular ATP content (survival) is 0.2% (inactive).

As to `Cc1ccc(CNS(=O)(=O)/C=C/c2ccc3c(c2)OCO3)cc1`, the cellular ATP content (survival) is -2.2% (inactive).

On to `CC(=O)Nc1ccccc1C(=O)N1CCN(c2cccc(C)c2C)CC1`, for which the cellular ATP content (survival) is -1.4% (inactive).

Regarding `O=C(NCc1ccccn1)C1CC(c2ccc(F)cc2)=NO1` (centres undefined), the cellular ATP content (survival) was -1% (inactive).

As to `CSc1nccc(N2CCN(c3ccc(F)cc3)CC2)n1`, the cellular ATP content (survival) was 5.7% (inactive).

For `Cc1ccc(NC(=O)c2ccc(OC(=S)N3CCOCC3)cc2)cc1`, the cellular ATP content (survival) is -1.3% (inactive).

Take `Cc1cc(C)n(C(=O)COc2c(C)cccc2C)n1`: the cellular ATP content (survival) is -2.8% (inactive).

On to `CCc1ccc(-c2nc(CCl)cs2)cc1`, for which the cellular ATP content (survival) was -1.7% (inactive).

For `C=CCNCCCCOc1ccc(C)cc1[N+](=O)[O-]`, the cellular ATP content (survival) is -1.5% (inactive).

As to `CN(C)S(=O)(=O)c1ccc(C(=O)OCc2ccc(C#N)cc2)cc1`, the cellular ATP content (survival) is -0.2% (inactive).

With `C(=N\Nc1nc(N2CCOCC2)nc(N2CCOCC2)n1)/c1cccnc1`, the cellular ATP content (survival) was 1.2% (inactive).

As for `CCOC(=O)c1cc2cc([N+](=O)[O-])cc(OC)c2oc1=O`, the cellular ATP content (survival) is 0% (inactive).

Consider `CC(=O)c1c(C)[nH]c(C(=O)COC(=O)CCSc2ccccc2)c1C`, for which the cellular ATP content (survival) is 0.3% (inactive).

`COc1ccc(-c2csc(Nc3ccccc3)n2)cc1`: the cellular ATP content (survival) was -1.2% (inactive).

For `C=CC[C@@H]1Cc2c(Br)ccc(Br)c2[C@@H](CC=C)N1`, the cellular ATP content (survival) was -0.9% (inactive).

In the case of `Cc1ccccc1OCc1nnc(SCC(=O)Nc2ccc3nc(SCC(=O)Nc4ccccc4)sc3c2)n1C`, the cellular ATP content (survival) is -0.5% (inactive).

As for `COc1cc(NC(=O)CN2c3cccc4cccc(c34)S2(=O)=O)cc(OC)c1OC`, the cellular ATP content (survival) was -1% (inactive).

As to `C=CCn1c(=O)c(C(=O)OCC)c(O)c2ccccc21`, the cellular ATP content (survival) was -1.4% (inactive).

Regarding `CC(C)c1ccc(N2C(=O)CSC23C(=O)N2CCCc4cccc3c42)cc1` (centres undefined), the cellular ATP content (survival) is -0.3% (inactive).

With `O=C1CCc2cc(S(=O)(=O)NC(Cc3ccccc3)C(=O)NC3CCCCC3)ccc2N1` (centres undefined), the cellular ATP content (survival) was 0% (inactive).

As to `Cc1ccc(CCNC(=O)C2CCN(C(=O)N(C)C)CC2)cc1`, the cellular ATP content (survival) is -1.1% (inactive).

For the compound `CCOC(=O)CC1ON(C)C(=O)N1c1ccc(Cl)cc1Cl` (centres undefined), the cellular ATP content (survival) was 0.4% (inactive).

As for `COc1cc(/C=N/Nc2nc(Nc3ccccc3)nc(N3CCCCC3)n2)ccc1OCC(=O)O`, the cellular ATP content (survival) is -1.5% (inactive).

`COCCN(C(=O)Cc1cccs1)C(C(=O)NC1CCCC1)c1ccc(OC)c(OC)c1` (centres undefined): the cellular ATP content (survival) is -1% (inactive).

In the case of `Cc1ccc(-c2nnc(CSc3nnc(COc4cccc5ccccc45)n3-c3ccccc3)o2)cc1`, the cellular ATP content (survival) was 0.6% (inactive).

Take `CC(C)=CCN1CCN(Cc2ccc(C)s2)CC1CCO` (centres undefined): the cellular ATP content (survival) is 0.8% (inactive).

Turning to `c1cnc2c(SCc3ccc(-c4nnco4)cc3)cccc2c1`, the cellular ATP content (survival) is -0.4% (inactive).

For `CC(=O)Nc1nc2ccc(NC(=O)c3ccco3)cc2s1`, the cellular ATP content (survival) was -5.6% (inactive).

`O=C1OC(Cc2ccccn2)C(=O)C1=C1SCCS1` (centres undefined): the cellular ATP content (survival) was -2.9% (inactive).

As to `O=C(c1ccc(Cl)c(S(=O)(=O)N2CCCCCC2)c1)N1CCN(c2ccccc2O)CC1`, the cellular ATP content (survival) was 0.3% (inactive).

`NS(=O)(=O)c1ccc(CCNC(=O)CN2CCN(c3cccc(Cl)c3)CC2)cc1`: the cellular ATP content (survival) is -2.9% (inactive).

For `Cn1c(N)c(C(=O)COC(=O)c2ccnc3ccccc23)c(=O)n(C)c1=O`, the cellular ATP content (survival) was -2.1% (inactive).

As for `O=C1CCCN1CCCN1C(=O)N[C@@H](Cc2ccccc2)C1=O`, the cellular ATP content (survival) is 2% (inactive).

For `Cc1cc(C)cc(OCC(=O)NNC(=O)C2CCCO2)c1` (centres undefined), the cellular ATP content (survival) is -0.3% (inactive).

For the compound `CC1CCCC(NC(=O)COC(=O)Cc2ccsc2)C1C` (centres undefined), the cellular ATP content (survival) was -1.7% (inactive).

Take `Cc1ccc(CSCc2nnc(SCC(=O)N3CCN(c4ccccc4)CC3)n2C)cc1`: the cellular ATP content (survival) is 2% (inactive).

In the case of `N#Cc1ccccc1Cn1cc(/C=C/[N+](=O)[O-])c2ccccc21`, the cellular ATP content (survival) was 4% (inactive).

As to `O=C(CCn1nnc2ccccc21)Nc1nnc(-c2ccccc2F)s1`, the cellular ATP content (survival) is 0.6% (inactive).

`Cc1ccc(C)c(N2CCN(C(=O)COc3cc(=O)n(C)c4ccccc34)CC2)c1`: the cellular ATP content (survival) was -0.1% (inactive).

In the case of `Cc1ccc(CNC(=O)C(=O)NCC2OCCN2C(=O)c2cccs2)cc1` (centres undefined), the cellular ATP content (survival) was -0.2% (inactive).

For `CCN1C=C(Cc2ccc(OC)cc2)C2=C(C1)C(c1ccc(OC)cc1)C(C#N)=C(N)O2` (centres undefined), the cellular ATP content (survival) is -1.8% (inactive).

As for `O=C(N/N=C/c1ccc(OCC(=O)N2CCCCC2)cc1)c1ccccc1O`, the cellular ATP content (survival) was 2.1% (inactive).

`CCC1Sc2ccccc2N(CC(=O)NC2CCCC2)C1=O` (centres undefined): the cellular ATP content (survival) was -1.6% (inactive).

With `Cc1ccc(C(=O)N/C(=C\c2ccc(Br)cc2)c2nc(=S)[nH][nH]2)cc1`, the cellular ATP content (survival) is -11.2% (inactive).

For `COc1ccc(OC)c(NC(=O)C2CCC(CNc3c(N4CCC(C)CC4)c(=O)c3=O)CC2)c1` (centres undefined), the cellular ATP content (survival) is 1.6% (inactive).

On to `O=CN1CCN(C(=O)c2ccc([N+](=O)[O-])cc2)CC1`, for which the cellular ATP content (survival) was 1.3% (inactive).

On to `COc1cccc(C(=O)CSc2nnc(CNS(C)(=O)=O)n2-c2ccc(C)cc2)c1`, for which the cellular ATP content (survival) was 0.4% (inactive).

As for `COCc1ccc([C@@H]2C[C@H]3CN(Cc4ccccc4C)C(=O)[C@]34CCCN24)o1`, the cellular ATP content (survival) was 6.6% (inactive).

Take `CCCOC(=O)CN1C(=O)c2ccccc2C1=O`: the cellular ATP content (survival) was -2.4% (inactive).

`Cc1ccc(S(=O)(=O)N(CC(=O)N/N=C/c2cccc(Cl)c2)c2cccc3cccnc23)cc1`: the cellular ATP content (survival) is 4.7% (inactive).

As to `CCC(Sc1nc(N)cc(=O)[nH]1)C(=O)Nc1cc(C)on1` (centres undefined), the cellular ATP content (survival) is 1.6% (inactive).

Regarding `COc1ccc(NC(=O)c2ccccc2NC(=O)CSc2ccc(C)cc2)cc1`, the cellular ATP content (survival) was 4% (inactive).

Turning to `Cc1ccc(C(=O)NNC2CC(=O)N(c3ccc4c(c3)OCCO4)C2=O)cc1` (centres undefined), the cellular ATP content (survival) is -0.8% (inactive).

Turning to `NC(N)=NC(N)=Nc1ccc(SC(F)(F)F)cc1`, the cellular ATP content (survival) was 0.3% (inactive).

In the case of `COc1ccccc1-c1noc(CCC(=O)Nc2cc(C(F)(F)F)ccc2Cl)n1`, the cellular ATP content (survival) is 1% (inactive).

For `O=C(Nc1cccc(-c2cn3cccnc3n2)c1)Nc1ccccc1F`, the cellular ATP content (survival) is -0.8% (inactive).

Take `O=C(NNS(=O)(=O)c1ccccc1)c1ccc(S(=O)(=O)N2CCCCC2)cc1`: the cellular ATP content (survival) is -2.8% (inactive).

As to `CSc1ccc(C(C(C(=O)c2cccs2)N2CCOCC2)N2CCOCC2)cc1` (centres undefined), the cellular ATP content (survival) was -1.7% (inactive).

In the case of `CCCn1c(=O)c2ccccc2n2c(SCC(=O)NCc3cccs3)nnc12`, the cellular ATP content (survival) was 2.6% (inactive).

As to `COC(=O)C1=C(N)Oc2cc(C)n(Cc3cccnc3)c(=O)c2C1c1cc(OC)ccc1OC` (centres undefined), the cellular ATP content (survival) was -3.1% (inactive).

As to `O=C(COc1ncnc2scc(-c3ccccc3)c12)NC1CCCc2ccccc21` (centres undefined), the cellular ATP content (survival) was -2.4% (inactive).

Consider `O=c1ccccn1CCOc1ccccc1Cl`, for which the cellular ATP content (survival) was 0.2% (inactive).

For `CCOC(=O)C1C(=O)C=C(c2ccc(Br)cc2)CC1c1ccco1` (centres undefined), the cellular ATP content (survival) is 0.2% (inactive).

On to `C[C@@H]1NC(=O)c2cc([N+](=O)[O-])cc(I)c2NCCCC[C@@H](C(N)=O)NC(=O)[C@H](CCC(=O)O)NC1=O`, for which the cellular ATP content (survival) is 6.5% (inactive).

Regarding `Cc1cc(C)n2nc(-c3ccsc3-n3c(C)ccc3C)cc2n1`, the cellular ATP content (survival) was 6% (inactive).

As to `Cn1c(=NC(=O)C2CCN(S(=O)(=O)c3cccs3)CC2)sc2ccccc21`, the cellular ATP content (survival) is -0.7% (inactive).

Turning to `COC(=O)COc1ccc(S(=O)(=O)N2CCc3ccccc3C2)cc1C`, the cellular ATP content (survival) was -0.7% (inactive).

Turning to `Cc1ccc(C(=O)/C=C/c2ccc(F)cc2)o1`, the cellular ATP content (survival) was -13.2% (inactive).

In the case of `O=C(O)CCCn1cc(NC(=O)c2cc(F)c(F)cc2Cl)cn1`, the cellular ATP content (survival) was -2.1% (inactive).

Take `COc1ccccc1CNC(=O)CCNC(=O)Cn1cnc2ccccc2c1=O`: the cellular ATP content (survival) is 0.7% (inactive).

On to `CC1(C)CC(=O)C2=C(C1)NC(=O)CC2c1cc2c(cc1Br)OCO2` (centres undefined), for which the cellular ATP content (survival) is -0.1% (inactive).

In the case of `O=C(N/N=C/c1ccncc1)NC1CCCCC1`, the cellular ATP content (survival) was -0.5% (inactive).

For `COc1cc(C(=O)Nc2cccc(-c3cn4cccnc4n3)c2)cc(OC)c1OC`, the cellular ATP content (survival) is -2% (inactive).

Take `O=C1c2ccccc2C(=O)C1C1=Nc2ccccc2NC(c2ccccc2)C1` (centres undefined): the cellular ATP content (survival) was 4.7% (inactive).

Take `Nc1ccc(Cc2nc3cc4ccccc4cc3[nH]2)cc1`: the cellular ATP content (survival) is -1.5% (inactive).

For the compound `CCc1cccc(C)c1NC(=S)N(Cc1cccnc1)Cc1ccco1`, the cellular ATP content (survival) was -2.7% (inactive).

Turning to `O=C(COc1ccc(Cl)cc1)N1CCN(C(=O)Cc2ccccc2)CC1`, the cellular ATP content (survival) was 5.3% (inactive).

As for `CCOC(=O)N1CCN(C(=O)c2cnn3ccccc23)CC1`, the cellular ATP content (survival) was 2.2% (inactive).

For the compound `O=C(N/N=C/c1cccc(Oc2ccccc2)c1)c1ccccc1Br`, the cellular ATP content (survival) was 0% (inactive).

With `Cc1cccc(-n2cnc3cc(C(=O)N4CCc5ccccc54)ccc32)c1`, the cellular ATP content (survival) was -2.1% (inactive).

Take `Cc1[nH]nc(Nc2ccc(O)cc2)c1[N+](=O)[O-]`: the cellular ATP content (survival) was -1.1% (inactive).

With `O=C(/C=C/c1ccco1)OCn1nnc2ccccc2c1=O`, the cellular ATP content (survival) is -0.7% (inactive).

As to `Cc1cccc(-c2ncc(CN3CCN(CCC(C)C)C(CCO)C3)cn2)c1` (centres undefined), the cellular ATP content (survival) is 0.8% (inactive).
